Measured values as given in PubChem BioAssay AID2576 (National Center for Advancing Translational Sciences (NCATS), 2010).
Results filed as inconclusive are left out. A call without a number means that no potency is given here. Active and inactive are the calls of the source. The call rests on the fitted dose curve; in most records, active means well fitted activation curve with a large enough effect; inconclusive means small, poorly fitted or top-dose-only effect, or effect the other way; inactive means flat fitted curve, though single readings scatter.

These compounds were tested against Pyruvate kinase PKM (Homo sapiens) (UniProt P14618) (assay: Secondary LDH Assay for Activators of Human Pyruvate Kinase M2 isoform: for Probe SAR). Details: purified hPK-M2, LDH-coupled NADH fluorescence kinetic; series mostly up to 58.4 µM.
Sequence of Pyruvate kinase PKM (Homo sapiens) (P14618 whole entry, looked up, canonical isoform): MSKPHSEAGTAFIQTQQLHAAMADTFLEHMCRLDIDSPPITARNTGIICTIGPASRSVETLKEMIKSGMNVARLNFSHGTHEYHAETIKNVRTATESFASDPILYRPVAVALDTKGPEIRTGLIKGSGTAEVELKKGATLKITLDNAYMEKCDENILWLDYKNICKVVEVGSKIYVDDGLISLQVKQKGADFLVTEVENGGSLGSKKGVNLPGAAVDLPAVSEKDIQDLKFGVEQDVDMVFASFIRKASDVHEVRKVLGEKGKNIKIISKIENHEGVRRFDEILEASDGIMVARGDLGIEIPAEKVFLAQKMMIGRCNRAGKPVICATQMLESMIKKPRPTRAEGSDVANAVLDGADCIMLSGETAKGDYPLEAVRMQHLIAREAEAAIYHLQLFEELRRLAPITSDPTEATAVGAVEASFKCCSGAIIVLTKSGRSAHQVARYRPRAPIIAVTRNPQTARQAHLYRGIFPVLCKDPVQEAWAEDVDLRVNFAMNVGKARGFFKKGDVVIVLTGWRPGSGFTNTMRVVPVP
Description: NIH Chemical Genomics Center [NCGC] Matthew G. Vander Heiden, M.D., Ph.D. [Harvard Medical School, 77 Avenue Louis Pasteur, Boston, MA 02115] NCGC Assay Overview: Human pyruvate kinase muscle 2 (hPK-M2)enzyme was supplied as a highly purified (>95% pure) preparation from Harvard Medical School and a secondary assay was used to evaluate compounds. This assay couples the formation of pyruvate from hPK-M2 using lactate dehydrogenase (LDH) and NADH. The depletion of NADH is followed in a fluorescent-based kinetic assay that follows the formation of pyruvate to lactate, as catalyzed LDH (described by Hannaert et al., 2002)1 Pyruvate kinase substrates, PEP and ADP, were present in the assay at 0.1 mM and 4 mM respectively. In this kinetic assay initial rates were determined by following the fluorescence of NADH depletion.
NCGC Assay Protocol Summary: Three uL of substrate mix (final concentration, 50 mM Tris-Cl pH 8.0, 200 mM KCl, 15 mM MgCl2, 0.1 mM PEP, 4.0 mM ADP, and 0.2 mM NADH) was dispensed into black-solid 1536 well plates. 23 nL of compounds were delivered by a pin tool and 1 uL of enzyme mix (final concentrations, 10 nM hPK-M2 and 1 uM of LDH) was added. Plates were immediately placed in ViewLux (Perkin Elmer) and NADH fluorescence was determined at 30 second exposure intervals for between 3 and 6 minutes. Data were normalized to the uninhibited and EC100 activation using known activators such as fructose-bis-phosphate.

Compound	Potency
Cc1ccc(NS(=O)(=O)c2cc3c(cc2-c2ccsc2)NC(=O)CO3)cc1C	inactive
CC(=O)N1CCCc2cc(S(=O)(=O)Nc3ccc(C)c(C)c3)ccc21	inactive
O=C1c2ccccc2C(=O)N1c1cnc2ccccc2c1	inactive
Cc1ccc(NS(=O)(=O)c2cc3c(cc2F)NC(=O)CC3)cc1C	2590 nM (active)
Cc1ccc(C)c(OC2=NS(=O)(=O)c3ccccc32)c1	inactive
Cc1ccc(NS(=O)(=O)c2ccc(-c3ccccc3)cc2)cc1C	inactive
Cc1ccc(NS(=O)(=O)c2cc3c(cc2/C=C/c2ccccc2)NC(=O)CO3)cc1C	inactive
COc1cccc(N2C(=O)c3ccccc3C2=O)n1	inactive
CSc1cc2c(s1)c1cnn(Cc3cccc(N)c3)c(=O)c1n2C	58 nM (active)
O=C1c2ccccc2C(=O)N1c1cncc2ccccc12	inactive
O=C1c2ccccc2C(=O)N1Cc1ccncc1	inactive
Cc1ccn2c(NC3CCCCC3)c(-c3ccc(C)o3)nc2c1	inactive
Cc1ccc(NS(=O)(=O)c2ccc3c(c2)CCC(=O)N3)cc1C	146 nM (active)
Cc1ccc(-c2nc3ccc(Cl)cn3c2Nc2ccccc2)o1	inactive
O=C1CCc2cc(S(=O)(=O)Nc3ccc(-c4ccccc4)cc3)ccc2N1	inactive
O=C1c2ccccc2C(=O)N1c1cccc(O)c1	inactive
O=C1c2ccccc2C(=O)N1Cc1cccnc1	inactive
COc1ccccc1N1C(=O)c2ccccc2C1=O	inactive
O=C1CCc2cc(S(=O)(=O)Nc3cccc(-c4ccccc4)c3)ccc2N1	inactive

Compound	Potency
O=C1CCc2cc(S(=O)(=O)Nc3ccccc3-c3ccccc3)ccc2N1	inactive
Cc1ccc(NS(=O)(=O)c2cc3c(cc2N2CCCCC2)NC(=O)CC3)cc1C	inactive
O=S1(=O)N=C(Oc2ccc(Cl)cc2)c2ccccc21	inactive
CC(=O)Nc1cccc(S(=O)(=O)Nc2ccc(C)c(C)c2)c1	inactive
O=C1c2ccccc2C(=O)N1c1ccccn1	inactive
O=S1(=O)N=C(Oc2cccc(Cl)c2)c2ccccc21	inactive
Cc1ccc(NS(=O)(=O)c2ccc3c(c2)CCC(C)(C)O3)cc1C	inactive
O=S(=O)(c1ccc2c(c1)OCCO2)N1CCN(S(=O)(=O)c2c(F)cccc2F)CC1	5800 nM (active)
Cc1cc(C)n2c(Nc3ccccc3)c(-c3ccc(C)o3)nc2n1	inactive
Cc1ccc(N(C)S(=O)(=O)c2ccc3c(c2)CCC(=O)N3)cc1C	inactive
O=C1CCc2cc(S(=O)(=O)Nc3ccc(F)cc3)ccc2N1	inactive
Cc1ccc(NS(=O)(=O)c2ccc(N3CCCC3=O)cc2)cc1C	inactive
Cc1ccc(NS(=O)(=O)c2cc3c(cc2Cl)CCC(=O)N3)cc1C	461 nM (active)
O=C1CCc2cc(S(=O)(=O)Nc3ccncc3)ccc2N1	inactive
COc1ccc(Nc2c(-c3ccc(C)o3)nc3ccccn23)cc1	inactive
O=C1c2ccccc2C(=O)N1c1ccc(O)cc1	inactive
O=C1c2ccccc2C(=O)N1C1CCCCC1	inactive
O=C1CCc2cc(S(=O)(=O)Nc3ccccc3Cl)ccc2N1	inactive
O=C1c2ccccc2C(=O)N1c1ccc2ccccc2n1	inactive
